Experimental data published in the supplement of paper PMC10849652.
Targets with a hit are over-represented here; the source holds about 7,900 in all. About 0.6% of all pairs of compound and target were hits.

Columns and labels:
Assay in all cases: log2 fold change, soluble protein after heating vs DMSO (PISA); higher = thermal stabilisation; K562 cells, 10 uM, 30 min; active = over 0.2 and 3.5 SD of the protein, either way, in both replicates (recomputed)
[1] = compound: C#Cc1cccc(Nc2ncnc3cc(OCCOC)c(OCCOC)cc23)c1 [erlotinib]
In short: (§1)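 Values are thermal stability changes relative to control samples and are taken from duplicates. They are stated as log2 fold changes. Before quantification by TMTpro 16plex LC-MS/MS with equalised channel sums, K562 cells at 2×10^6 cells/mL were treated with 10 μM compound for 30 min, heated in aliquots for 3 min across 48°C-58°C, pooled, extracted in PBS with 0.5% NP-40 at 4°C, and centrifuged at 21,000xg for 90 min to give the soluble supernatant.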

[2] = compound: C/C(=N\NC(=O)C1=CC(=CC=C1)S(=O)(=O)N2CCOCC2)/C3=C(C=CC(=C3)Cl)O
In short: as §1

[3] = compound: C1=CC(=C(C=C1Cl)C2=NC3=NC=CN=C3C(=N2)NC4=CC=NC=C4)F
In short: as §1

[4] = compound: C1=CC(=CC=C1C2=NC3=C(N2)C=C(C=C3)C(=O)N)OC4=CC=C(C=C4)Cl
In short: as §1

[5] = compound: C1=CC2=C(C=CC(=C2)/C=C\3/C(=O)NC(=NCC4=CC=CS4)S3)N=C1
In short: as §1

[6] = compound: C1=CC2=NC=CN=C2C=C1/C=C/3\C(=O)NC(=O)S3
In short: as §1

[7] = compound: C1=CC=C(C=C1)C2=NC(=C(N2)C3=CC=NC=C3)C4=CC(=C(C=C4)Cl)O
In short: as §1

[8] = compound: C1=CC=C2C(=C1)C3=NNC4=CC=CC(=C43)C2=O
In short: as §1

[9] = compound: C1COCCN1CCN2C3=CC=CC=C3N=C2NC(=O)C4=CC(=CC=C4)[N+](=O)[O-] [IRAK-1-4 Inhibitor I]
In short: as §1

[10] = compound: C=CC(=O)N1CCC[C@@H](n2nc(-c3ccc(Oc4ccccc4)cc3)c3c(N)ncnc32)C1 [ibrutinib]
In short: as §1

[11] = compound: CC(=O)c1cnc2ccc(-c3cc(Cl)c(O)c(Cl)c3)nc2c1N[C@H]1CC[C@H](CN(C)C)CC1
In short: as §1

[12] = compound: CC(C)(C)Cn1c(N)nc2ccc(-c3[nH]c(C(C)(C)C)nc3-c3ccc(F)cc3)nc21 [ralimetinib]
In short: as §1

[13] = compound: CC(C)(O)CC(=O)NCCn1ccc2ncnc(Nc3ccc(Oc4cccc(C(F)(F)F)c4)c(Cl)c3)c21
In short: as §1

[14] = compound: CC(C)C1=C2N=C(C=C(N2N=C1)NCC3=CC=CC=C3)NCCCCCCN
In short: as §1

[15] = compound: CC(C)C[C@@H](C=O)NC(=O)[C@H](CC(C)C)NC(=O)[C@H](CC(C)C)NC(=O)OCc1ccccc1
In short: as §1

[16] = compound: CC(C)N(C[C@H]1O[C@@H](n2cnc3c(N)ncnc32)[C@H](O)[C@@H]1O)[C@H]1C[C@@H](CCc2nc3cc(C(C)(C)C)ccc3[nH]2)C1 [pinometostat]
In short: as §1

[17] = compound: CC1=C(C(CC(=O)N1)C2=CC=C(C=C2)C(F)(F)F)C(=O)NC3=C(C=C4C(=C3)C=NN4)F
In short: as §1

[18] = compound: C1CCN(C1)C(=O)NC2=CC=CC(=C2)NC3=NC=C(C(=N3)NCCC4=CN=CN4)Br
In short: as §1

[19] = compound: C1CN(CCC1(CC2=CC=C(C=C2)Cl)N)C3=NC=NC4=C3C=CN4
In short: as §1

[20] = compound: CC1=C(C2=C(C=C1)C(=O)C3=CC=CC=C3N2CCCN)C
In short: as §1

Measured: log2 fold change

RUNX1 isoform 8 (UniProt Q01196)
Sequence of UniProt Q01196 (Q01196 whole entry, looked up): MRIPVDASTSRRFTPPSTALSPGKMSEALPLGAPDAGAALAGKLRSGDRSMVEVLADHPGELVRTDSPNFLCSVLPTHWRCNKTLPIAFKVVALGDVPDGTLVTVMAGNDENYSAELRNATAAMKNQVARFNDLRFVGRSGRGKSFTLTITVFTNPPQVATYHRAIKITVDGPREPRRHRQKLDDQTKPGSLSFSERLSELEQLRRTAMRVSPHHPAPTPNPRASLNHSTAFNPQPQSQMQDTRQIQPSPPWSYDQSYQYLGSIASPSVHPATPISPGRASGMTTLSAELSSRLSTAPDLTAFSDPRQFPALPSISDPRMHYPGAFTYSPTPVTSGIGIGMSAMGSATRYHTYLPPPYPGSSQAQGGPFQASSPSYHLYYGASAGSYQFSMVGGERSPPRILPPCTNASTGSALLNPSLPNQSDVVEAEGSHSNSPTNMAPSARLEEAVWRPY
inactive: [1] 0.122 | [2] 0.081 | [3] -0.03 | [4] 0.048 | [5] -0.001 | [6] 0.032 | [7] 0.131 | [8] -0.033 | [9] -0.102 | [10] 0.058 | [11] -0.207 | [12] -0.043 | [13] -0.138 | [14] -0.184 | [15] 0.082 | [16] 0.069 | [17] 0.076

RPS20 isoform 2 (UniProt P60866)
active: [20] -0.368
inactive: [1] -0.129 | [2] -0.082 | [3] -0.171 | [4] 0.023 | [5] -0.004 | [6] -0.068 | [7] -0.04 | [8] -0.025 | [18] 0.05 | [19] -0.159 | [9] -0.103 | [10] 0.012 | [11] 0.02 | [12] 0.041 | [13] 0.046 | [14] -0.03 | [15] 0.012 | [16] 0.123 | [17] 0.195

RRAGC (UniProt Q9HB90)
Sequence of UniProt Q9HB90 (Q9HB90 whole entry, looked up): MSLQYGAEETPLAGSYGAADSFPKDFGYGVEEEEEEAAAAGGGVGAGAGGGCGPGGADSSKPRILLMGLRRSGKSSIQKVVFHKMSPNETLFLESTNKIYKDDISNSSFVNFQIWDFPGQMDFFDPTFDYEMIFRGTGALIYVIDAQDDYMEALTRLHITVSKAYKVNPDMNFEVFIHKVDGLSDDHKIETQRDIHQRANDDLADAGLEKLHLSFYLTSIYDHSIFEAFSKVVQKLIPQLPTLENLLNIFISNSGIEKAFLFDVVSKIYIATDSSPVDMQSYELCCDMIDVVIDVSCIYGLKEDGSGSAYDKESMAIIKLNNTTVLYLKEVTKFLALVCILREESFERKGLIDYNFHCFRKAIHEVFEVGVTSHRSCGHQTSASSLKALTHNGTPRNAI
inactive: [1] 0.014 | [2] 0.03 | [3] 0.047 | [4] -0.007 | [5] 0.019 | [6] 0.013 | [7] -0.051 | [8] -0.02 | [18] 0.014 | [19] 0.052 | [9] 0.033 | [10] -0.009 | [11] -0.057 | [12] -0.056 | [13] 0.004 | [14] -0.18 | [15] 0.068 | [16] -0.008 | [17] 0.024 | [20] 0.034

SCAMP2 (UniProt O15127)
Sequence of UniProt O15127 (O15127 whole entry, looked up): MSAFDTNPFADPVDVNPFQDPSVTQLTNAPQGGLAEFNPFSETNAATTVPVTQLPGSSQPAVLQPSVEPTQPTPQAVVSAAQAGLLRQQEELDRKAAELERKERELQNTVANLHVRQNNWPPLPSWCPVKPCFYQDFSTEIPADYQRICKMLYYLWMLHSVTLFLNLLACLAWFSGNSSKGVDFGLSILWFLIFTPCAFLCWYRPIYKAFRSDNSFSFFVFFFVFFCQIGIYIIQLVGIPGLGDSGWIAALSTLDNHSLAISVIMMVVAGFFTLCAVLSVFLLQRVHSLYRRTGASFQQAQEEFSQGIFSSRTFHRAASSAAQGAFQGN
inactive: [1] 0.014 | [2] 0.141 | [3] 0.081 | [4] 0.011 | [5] -0.154 | [6] 0.063 | [7] 0.055 | [8] 0.057 | [18] -0.116 | [19] 0.087 | [10] 0.09 | [11] 0.08 | [12] -0.019 | [13] 0.013 | [14] 0.003 | [15] 0.036 | [17] -0.093 | [20] -0.066

REEP4 (UniProt Q9H6H4)
Sequence of UniProt Q9H6H4 (Q9H6H4 whole entry, looked up): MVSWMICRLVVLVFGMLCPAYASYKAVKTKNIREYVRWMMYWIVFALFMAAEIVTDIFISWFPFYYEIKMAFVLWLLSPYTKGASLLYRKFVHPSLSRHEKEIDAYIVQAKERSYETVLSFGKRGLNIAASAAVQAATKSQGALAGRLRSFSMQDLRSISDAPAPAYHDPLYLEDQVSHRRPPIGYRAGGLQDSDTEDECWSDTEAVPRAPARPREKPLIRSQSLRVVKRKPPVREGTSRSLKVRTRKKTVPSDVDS
inactive: [1] -0.024 | [2] 0.027 | [3] -0.049 | [4] 0.026 | [5] -0.018 | [6] 0.005 | [7] 0.063 | [8] -0.04 | [18] 0.047 | [19] -0.081 | [9] 0.005 | [10] -0.003 | [11] -0.198 | [12] 0.164 | [13] -0.049 | [14] -0.157 | [15] 0.041 | [16] 0.13 | [17] 0.04 | [20] 0.036

RPS21 (UniProt P63220)
inactive: [1] -0.045 | [2] -0.062 | [3] -0.071 | [4] 0.017 | [5] -0.056 | [6] 0.079 | [7] -0.066 | [8] -0.027 | [18] 0.033 | [19] 0.017 | [9] -0.004 | [10] -0.035 | [11] 0.055 | [12] -0.014 | [13] 0.069 | [14] 0.056 | [15] 0.075 | [16] -0.022 | [17] 0.014 | [20] -0.02

SEPTIN5 (UniProt G3XAH0)
inactive: [1] 0.009 | [2] -0.251 | [3] 0.146 | [4] 0.076 | [5] -0.022 | [6] -0.035 | [7] 0.014 | [8] -0.24 | [18] 0.009 | [19] 0.049 | [10] 0.018 | [11] 0.123 | [12] -0.056 | [13] -0.133 | [14] 0.092 | [15] -0.009 | [17] -0.003 | [20] 0.027

RAB8B (UniProt Q92930)
Sequence of UniProt Q92930 (Q92930 whole entry, looked up): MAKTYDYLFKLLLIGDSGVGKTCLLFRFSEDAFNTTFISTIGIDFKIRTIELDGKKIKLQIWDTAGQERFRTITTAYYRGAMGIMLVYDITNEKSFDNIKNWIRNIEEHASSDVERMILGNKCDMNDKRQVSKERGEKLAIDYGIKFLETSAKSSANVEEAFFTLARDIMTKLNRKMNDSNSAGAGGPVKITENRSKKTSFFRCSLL
active: [3] 0.332
inactive: [1] 0.258 | [2] 0.085 | [4] 0.028 | [5] -0.02 | [6] 0.145 | [7] 0.029 | [8] 0.012 | [18] 0.027 | [19] -0.043 | [9] 0.028 | [10] -0.009 | [11] 0 | [12] -0.001 | [13] -0.047 | [14] -0.002 | [15] 0.046 | [16] -0.091 | [17] 0.019 | [20] 0.004

SAAL1 (UniProt Q96ER3)
Sequence of UniProt Q96ER3 (Q96ER3 whole entry, looked up): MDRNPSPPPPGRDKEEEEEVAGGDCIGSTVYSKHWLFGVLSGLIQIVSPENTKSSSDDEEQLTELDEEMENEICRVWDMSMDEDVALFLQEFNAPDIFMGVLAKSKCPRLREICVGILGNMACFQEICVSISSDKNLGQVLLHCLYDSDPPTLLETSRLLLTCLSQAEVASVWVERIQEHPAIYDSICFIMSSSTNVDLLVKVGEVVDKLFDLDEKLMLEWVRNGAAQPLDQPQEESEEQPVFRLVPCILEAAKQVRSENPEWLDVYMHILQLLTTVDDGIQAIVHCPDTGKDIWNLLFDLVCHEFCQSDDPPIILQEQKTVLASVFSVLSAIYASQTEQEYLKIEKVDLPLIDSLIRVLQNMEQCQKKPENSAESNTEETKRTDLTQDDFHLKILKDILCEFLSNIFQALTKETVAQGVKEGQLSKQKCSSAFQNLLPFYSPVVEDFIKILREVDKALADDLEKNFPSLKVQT
inactive: [1] -0.044 | [2] 0.028 | [3] 0.046 | [4] 0.022 | [5] -0.033 | [6] 0.125 | [7] -0.041 | [8] -0.007 | [18] 0.042 | [19] -0.03 | [9] 0.019 | [10] -0.035 | [12] -0.033 | [13] -0.112 | [14] 0.012 | [15] 0.032 | [16] 0.073 | [17] 0.026
active: [11] 0.578 | [20] 0.239

RPS14 (UniProt P62263)
inactive: [1] -0.166 | [2] -0.077 | [3] -0.124 | [4] 0.027 | [5] -0.149 | [6] -0.04 | [7] 0.039 | [8] 0.045 | [18] 0.031 | [19] -0.126 | [9] -0.178 | [10] 0.03 | [11] 0.079 | [12] 0.135 | [13] -0.014 | [14] -0.016 | [15] 0.003 | [16] -0.013 | [17] 0.035
active: [20] -0.586

RPS25 (UniProt P62851)
active: [20] -0.533
inactive: [1] -0.083 | [2] -0.071 | [3] -0.276 | [4] 0.077 | [5] -0.075 | [6] -0.091 | [7] -0.067 | [8] 0.033 | [18] 0.061 | [19] -0.141 | [9] -0.08 | [10] 0.01 | [11] 0.069 | [12] 0.073 | [13] 0.033 | [14] -0.028 | [15] 0.054 | [16] 0.184 | [17] 0.006

RRP36 (UniProt Q96EU6)
Sequence of UniProt Q96EU6 (Q96EU6 whole entry, looked up): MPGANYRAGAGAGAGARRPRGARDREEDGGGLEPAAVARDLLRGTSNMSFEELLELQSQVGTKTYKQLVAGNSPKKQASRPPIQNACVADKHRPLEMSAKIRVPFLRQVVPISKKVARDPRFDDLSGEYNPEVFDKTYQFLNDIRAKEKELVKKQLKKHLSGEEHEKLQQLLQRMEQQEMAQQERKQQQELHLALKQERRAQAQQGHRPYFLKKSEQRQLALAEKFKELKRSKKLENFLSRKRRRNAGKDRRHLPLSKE
active: [20] -0.785
inactive: [1] -0.192 | [2] -0.147 | [3] -0.586 | [4] -0.005 | [5] -0.133 | [6] -0.06 | [7] 0.019 | [8] 0.012 | [18] 0.045 | [19] -0.146 | [10] 0.045 | [11] 0.122 | [12] 0.083 | [13] 0 | [14] 0.044 | [15] 0.042 | [17] 0.021
